HT1080 IDH1KD tx: HT-1080 IDH1 knockdown cell toxicity (counter line). HT-1080 IDH1 knockdown viability, ATP luminescence, 48 h. Potency, µM (series often up to 46.1 µM), without a hit: at the highest dose activity, negative = toxicity, actives largely listed as cytotoxic. 360,000 tested, 2% active;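 further: 0% = DMSO wells and -100% = cell-free medium wells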
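IDH1KD HT-1080 cells, 750/well, RPMI + 5% FBS; compound pinned after 2 h settling; 48 h, 37 °C; CellTiter-Glo luminescence; % activity normalised to DMSO and no-cell wells; curves fitted, classed by r2 and efficacy.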
SW480 rerep: induces DNA re-replication in SW480 colon adenocarcinoma cells; SW480 DNA re-replication, Hoechst DNA content imaging, 48 h; Potency, µM (highest dose often 46.1 µM), for the others: top-dose re-replication activation, most hits filed as activators; 340,000 tested, 1.8% active; further: % of control where 0% means no effect; nearly all actives have a fitted effect of over 55% in size
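Hoechst fluorescence of nuclei (405 nm excitation, 500-530 nm emission) measured by plate-scanning imager after 48 hr compound exposure at 37 C; re-replication scored as increased number of nuclei with elevated intensity.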
HT1080-NT tox: kills 2HG-producing HT-1080-NT fibrosarcoma cells; 360,000 tested, 1.6% active; HT-1080-NT fibrosarcoma viability, CellTiter-Glo ATP luminescence, 48 h; Potency, µM (titrated, usually from 46.1 µM), inactives show at the highest dose activity, negative = less viability, usual class: cytotoxic; AID 686970;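 further: NT is the 2HG producing partner of a matched IDH1 knockdown line; 0% = DMSO-treated cells and -100% = media-only wells without cells; nearly all actives have a fitted effect of over 55% in size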
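Viability by CellTiter-Glo luminescence after 48 h compound exposure at 37C of HT-1080-NT cells (750/well, RPMI, 5% FBS). % activity scaled between DMSO wells and medium-only wells, then curve-fitted and categorized by curve class.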
KB-V1 cytotox: kills drug-selected multidrug resistant KB-V1 cells; KB-V1 MDR cells viability, CellTiter-Glo, 72 h; Potency, µM (titrated, usually from 46.1 µM), hits mostly cytotoxic; 400,000 tested, 3.4% active; further: on the % scale 0 is the no-effect control and ±100 the full control effect; nearly all actives have a fitted effect of over 60% in size
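Compound-treated KB-V1 multidrug-resistant cells, 72 h, 37 degrees C; viability by CellTiter-Glo. Fitted qHTS curves give the values.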
KB-3-1 cytotox: kills parental KB-3-1 adenocarcinoma cells. KB-3-1 viability, CellTiter-Glo ATP luminescence, 72 h. Potency, µM (series often up to 46.1 µM), most hits filed as cytotoxic. 400,000 tested, 1.4% active. AID 1347075; further: on the % scale 0 is the no-effect control and ±100 the full control effect; nearly all actives have a fitted effect of over 60% in size
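Multi-concentration cytotoxicity screen in KB-3-1 cells grown in DMEM lacking phenol red with 10% FBS. After 72 h at 37 °C with compound, ATP-dependent luminescence was recorded.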
MCF10A rerep: induces DNA re-replication in MCF 10a normal breast cells; MCF 10A DNA re-replication, Hoechst nuclear intensity, 48 h; 350,000 tested, 2.9% active; Potency, µM (top dose mostly 46.1 µM), for the others: at the highest dose activity, positive = re-replication, most hits filed as activators; further: % of control where 0% means no effect; nearly all actives have a fitted effect of over 50% in size
Numbers without * were called inactive; [ ] = another dose, or the depositor's remark. An excerpt weighted towards active compounds, which were near 8% of everything screened. The call rests on the fitted dose curve; in most records, active means well fitted curve in the direction sought with a large enough effect; inconclusive means small, poorly fitted or top-dose-only effect, or another doubt; inactive means no such curve, though single readings can be large; an effect the other way counts as inactive or inconclusive. Potency means the concentration at half of the fitted maximal effect.

Screening Nc1ccc(C(=O)N/N=C/c2cn(Cc3ccc(F)cc3)c3ccccc23)cc1 returned HT1080 IDH1KD tx -25%, SW480 rerep 1%, HT1080-NT tox -17%, KB-V1 cytotox inactive, KB-3-1 cytotox inactive and MCF10A rerep 7%.
Clc1ccc(CSc2nncn2-c2ccc3c(c2)OCCO3)cc1 was read as HT1080 IDH1KD tx 5.2µM*, SW480 rerep 21µM*, HT1080-NT tox 16µM*, KB-V1 cytotox inconclusive, KB-3-1 cytotox 13µM* and MCF10A rerep 9.2µM*.
For CCN(c1ccccc1)S(=O)(=O)c1ccc(Cl)c(NC(=O)CNC(C)c2ccccc2)c1 (stereo not drawn) the results were HT1080 IDH1KD tx -9%, SW480 rerep 17%, HT1080-NT tox -9%, KB-V1 cytotox 16µM*, KB-3-1 cytotox inconclusive and MCF10A rerep 0%.
O=C(CSc1ccccn1)Nc1ccc(Cl)c([N+](=O)[O-])c1 was read as HT1080 IDH1KD tx 2%, SW480 rerep -6%, HT1080-NT tox 9%, KB-V1 cytotox inactive, KB-3-1 cytotox inactive and MCF10A rerep -5%.
Screening O=C(N/N=C/c1cccnc1)c1ccc(F)cc1 returned HT1080 IDH1KD tx 13%, SW480 rerep -5%, HT1080-NT tox 25%, KB-V1 cytotox inconclusive, KB-3-1 cytotox inactive and MCF10A rerep -11%.
CCOC(=O)C1(CCc2ccccc2)CCN(C(=O)c2cccc(C)n2)CC1 was read as HT1080 IDH1KD tx 0%, SW480 rerep 10%, HT1080-NT tox -8%, KB-V1 cytotox inactive, KB-3-1 cytotox inactive and MCF10A rerep 1%.
`CSc1cccc(NC(=O)C2CCN(S(=O)(=O)c3ccc4[nH]c(=O)ccc4c3)CC2)c1` gave KB-V1 cytotox inactive and KB-3-1 cytotox inconclusive.
For CN(Cc1ccccc1)C(=O)[C@@H]1CCCN1C(=O)[C@@H]1CCCN1C(=O)c1cccc2ccccc12 the results were HT1080 IDH1KD tx 6%, HT1080-NT tox 13%, KB-V1 cytotox inactive and KB-3-1 cytotox inactive.
For COc1ccc(-c2cc(=O)oc3cc(OC(=O)C4CCCCC4)c(Cl)cc23)cc1 the results were HT1080 IDH1KD tx -11%, SW480 rerep 12µM*, HT1080-NT tox -7%, KB-V1 cytotox inactive, KB-3-1 cytotox inactive and MCF10A rerep 12µM*.
CC(=O)Nc1ccc(-c2csc(NNC(=O)c3ccc(C)cc3)n2)cc1 was read as HT1080 IDH1KD tx 13%, SW480 rerep 14%, HT1080-NT tox 5%, KB-V1 cytotox inactive, KB-3-1 cytotox inactive and MCF10A rerep -1%.
Screening COc1ccc(CNCC(O)(c2ccccc2)c2ccc(Cl)cc2)cc1 (stereo not drawn) returned HT1080 IDH1KD tx -26%, SW480 rerep inconclusive, HT1080-NT tox inconclusive, KB-V1 cytotox 13µM*, KB-3-1 cytotox inconclusive and MCF10A rerep 14%.
For CC1CC1c1ccc(/C=C(\C#N)C(=O)Nc2ccccc2Cl)o1 (stereo not drawn) the results were HT1080 IDH1KD tx 11%, SW480 rerep 4%, HT1080-NT tox 6%, KB-V1 cytotox inconclusive, KB-3-1 cytotox inactive and MCF10A rerep 16µM*.
`COc1ccccc1N(C(=O)c1snc(C(N)=O)c1N)C(C(=O)NC1CCCC1)c1ccco1` (stereo not drawn) gave HT1080 IDH1KD tx -6%, SW480 rerep 1%, HT1080-NT tox 11%[9.24 µM], KB-V1 cytotox inactive, KB-3-1 cytotox inactive and MCF10A rerep 0%.
`CC(=O)c1cccc(-c2ccnc3c2CC(C(=O)Nc2ccc4c(c2)OCO4)O3)c1` (stereo not drawn) gave HT1080 IDH1KD tx 2.3µM*, HT1080-NT tox inconclusive, KB-V1 cytotox inconclusive and KB-3-1 cytotox 6.5µM*.
